The target in test [1] is Protein kinase C eta type (Homo sapiens) (UniProt P24723). The settings on record: at 1 µM.
For test [2] the target is unchanged. The conditions noted are these: at 10 µM.
Test [3] has as its target Protein kinase C theta type (Homo sapiens) (UniProt Q04759). The conditions noted are these: at 1 µM.
The target is the same in test [4]. The conditions noted are these: at 10 µM.
Test [5] has as its target T1, Protein kinase C iota type (Homo sapiens) (UniProt P41743).
T1 sequence (whole entry): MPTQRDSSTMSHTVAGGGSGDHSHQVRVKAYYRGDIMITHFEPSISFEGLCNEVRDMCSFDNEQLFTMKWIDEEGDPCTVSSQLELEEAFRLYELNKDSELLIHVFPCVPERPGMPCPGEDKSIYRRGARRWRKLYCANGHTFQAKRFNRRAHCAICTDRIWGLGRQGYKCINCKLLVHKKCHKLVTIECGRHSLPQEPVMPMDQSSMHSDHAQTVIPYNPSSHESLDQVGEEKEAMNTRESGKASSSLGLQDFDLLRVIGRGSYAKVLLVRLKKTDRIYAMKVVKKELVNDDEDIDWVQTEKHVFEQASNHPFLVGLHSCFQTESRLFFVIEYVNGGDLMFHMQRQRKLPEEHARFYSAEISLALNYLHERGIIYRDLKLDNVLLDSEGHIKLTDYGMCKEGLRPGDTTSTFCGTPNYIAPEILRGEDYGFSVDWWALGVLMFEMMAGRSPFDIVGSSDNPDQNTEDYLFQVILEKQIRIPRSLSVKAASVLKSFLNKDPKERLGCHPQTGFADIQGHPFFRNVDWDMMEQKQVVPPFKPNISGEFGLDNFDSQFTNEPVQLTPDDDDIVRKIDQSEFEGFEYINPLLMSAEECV
The settings on record: at 1 µM.

In test [6] the target is T1, Protein kinase C iota type (Homo sapiens). The settings on record: at 10 µM.
The target of test [7] is T2, Serine/threonine-protein kinase D1 (Homo sapiens) (UniProt Q15139).
T2 sequence (whole entry): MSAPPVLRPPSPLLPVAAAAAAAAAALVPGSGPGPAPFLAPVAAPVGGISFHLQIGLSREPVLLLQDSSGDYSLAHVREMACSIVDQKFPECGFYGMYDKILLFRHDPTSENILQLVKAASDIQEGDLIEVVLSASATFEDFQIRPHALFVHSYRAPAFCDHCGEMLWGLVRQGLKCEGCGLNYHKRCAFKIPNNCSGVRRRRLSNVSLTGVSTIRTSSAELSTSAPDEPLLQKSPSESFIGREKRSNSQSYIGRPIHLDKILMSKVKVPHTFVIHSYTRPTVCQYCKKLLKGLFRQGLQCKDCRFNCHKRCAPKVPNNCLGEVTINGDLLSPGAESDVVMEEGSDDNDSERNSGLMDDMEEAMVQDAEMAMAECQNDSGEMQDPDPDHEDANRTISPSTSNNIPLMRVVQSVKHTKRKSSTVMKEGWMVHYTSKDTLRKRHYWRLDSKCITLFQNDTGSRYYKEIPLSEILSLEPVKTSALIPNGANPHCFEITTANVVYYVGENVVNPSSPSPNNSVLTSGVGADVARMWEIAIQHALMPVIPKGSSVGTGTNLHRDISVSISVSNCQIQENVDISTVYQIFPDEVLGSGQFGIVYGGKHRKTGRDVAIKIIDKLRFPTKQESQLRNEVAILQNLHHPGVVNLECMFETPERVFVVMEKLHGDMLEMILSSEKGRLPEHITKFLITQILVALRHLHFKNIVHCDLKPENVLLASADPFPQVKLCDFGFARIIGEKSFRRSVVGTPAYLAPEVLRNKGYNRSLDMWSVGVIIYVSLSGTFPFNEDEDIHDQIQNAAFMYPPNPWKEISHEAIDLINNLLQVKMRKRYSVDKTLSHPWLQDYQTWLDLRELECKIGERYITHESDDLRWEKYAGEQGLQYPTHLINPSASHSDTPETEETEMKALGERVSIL
The settings on record: at 1 µM.

In test [8] the target is T3, Serine/threonine-protein kinase D2 (Homo sapiens) (UniProt Q9BZL6).
T3 sequence (whole entry): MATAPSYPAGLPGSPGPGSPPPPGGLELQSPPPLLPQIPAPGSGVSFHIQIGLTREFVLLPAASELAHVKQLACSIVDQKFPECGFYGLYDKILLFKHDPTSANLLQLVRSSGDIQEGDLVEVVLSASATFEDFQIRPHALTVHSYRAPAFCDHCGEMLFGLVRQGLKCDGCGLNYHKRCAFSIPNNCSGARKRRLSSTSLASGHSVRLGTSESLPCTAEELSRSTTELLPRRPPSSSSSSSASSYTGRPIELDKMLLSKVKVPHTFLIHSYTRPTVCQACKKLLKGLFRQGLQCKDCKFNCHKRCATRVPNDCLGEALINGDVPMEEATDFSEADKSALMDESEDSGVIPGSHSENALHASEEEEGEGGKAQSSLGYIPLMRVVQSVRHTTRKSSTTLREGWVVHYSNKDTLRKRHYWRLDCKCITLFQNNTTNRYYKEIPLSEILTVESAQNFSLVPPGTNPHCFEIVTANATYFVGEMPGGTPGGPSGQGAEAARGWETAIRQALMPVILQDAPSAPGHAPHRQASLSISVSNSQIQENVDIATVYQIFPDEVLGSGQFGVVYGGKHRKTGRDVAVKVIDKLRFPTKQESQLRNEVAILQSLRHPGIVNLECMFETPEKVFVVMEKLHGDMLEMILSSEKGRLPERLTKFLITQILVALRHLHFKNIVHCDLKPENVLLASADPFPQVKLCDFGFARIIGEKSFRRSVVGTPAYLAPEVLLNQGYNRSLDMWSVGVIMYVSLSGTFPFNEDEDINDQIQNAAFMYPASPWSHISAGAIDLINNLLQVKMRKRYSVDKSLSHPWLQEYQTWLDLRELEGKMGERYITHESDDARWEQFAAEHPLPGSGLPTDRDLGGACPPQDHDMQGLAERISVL
The conditions noted are these: at 1 µM.

For test [9], the target named is T3, Serine/threonine-protein kinase D2 (Homo sapiens). The settings on record: at 10 µM.
For test [10], the target named is T2, Serine/threonine-protein kinase D1 (Homo sapiens). The conditions noted are these: at 10 µM.

Chain of Protein kinase C theta type (Homo sapiens) (Q04759 whole entry, looked up): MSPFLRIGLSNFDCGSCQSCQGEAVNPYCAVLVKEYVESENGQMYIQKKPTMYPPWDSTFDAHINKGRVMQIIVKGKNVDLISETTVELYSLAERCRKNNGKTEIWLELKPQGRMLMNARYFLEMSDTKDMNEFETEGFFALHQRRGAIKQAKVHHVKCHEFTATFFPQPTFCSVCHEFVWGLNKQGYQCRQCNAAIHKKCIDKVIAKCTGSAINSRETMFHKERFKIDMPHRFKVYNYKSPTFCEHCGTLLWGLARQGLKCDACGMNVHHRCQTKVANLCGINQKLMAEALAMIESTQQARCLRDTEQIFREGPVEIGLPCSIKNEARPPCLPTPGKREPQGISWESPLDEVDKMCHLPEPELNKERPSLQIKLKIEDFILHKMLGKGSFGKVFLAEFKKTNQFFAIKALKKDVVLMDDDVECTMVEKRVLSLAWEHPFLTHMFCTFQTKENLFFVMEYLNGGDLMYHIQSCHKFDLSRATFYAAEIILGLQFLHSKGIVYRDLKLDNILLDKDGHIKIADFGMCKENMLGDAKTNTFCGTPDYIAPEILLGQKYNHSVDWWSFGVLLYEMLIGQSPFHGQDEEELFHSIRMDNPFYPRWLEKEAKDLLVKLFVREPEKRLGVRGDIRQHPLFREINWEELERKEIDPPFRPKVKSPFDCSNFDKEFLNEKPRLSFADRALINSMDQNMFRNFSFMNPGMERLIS
Chain of Protein kinase C eta type (Homo sapiens) (P24723 whole entry): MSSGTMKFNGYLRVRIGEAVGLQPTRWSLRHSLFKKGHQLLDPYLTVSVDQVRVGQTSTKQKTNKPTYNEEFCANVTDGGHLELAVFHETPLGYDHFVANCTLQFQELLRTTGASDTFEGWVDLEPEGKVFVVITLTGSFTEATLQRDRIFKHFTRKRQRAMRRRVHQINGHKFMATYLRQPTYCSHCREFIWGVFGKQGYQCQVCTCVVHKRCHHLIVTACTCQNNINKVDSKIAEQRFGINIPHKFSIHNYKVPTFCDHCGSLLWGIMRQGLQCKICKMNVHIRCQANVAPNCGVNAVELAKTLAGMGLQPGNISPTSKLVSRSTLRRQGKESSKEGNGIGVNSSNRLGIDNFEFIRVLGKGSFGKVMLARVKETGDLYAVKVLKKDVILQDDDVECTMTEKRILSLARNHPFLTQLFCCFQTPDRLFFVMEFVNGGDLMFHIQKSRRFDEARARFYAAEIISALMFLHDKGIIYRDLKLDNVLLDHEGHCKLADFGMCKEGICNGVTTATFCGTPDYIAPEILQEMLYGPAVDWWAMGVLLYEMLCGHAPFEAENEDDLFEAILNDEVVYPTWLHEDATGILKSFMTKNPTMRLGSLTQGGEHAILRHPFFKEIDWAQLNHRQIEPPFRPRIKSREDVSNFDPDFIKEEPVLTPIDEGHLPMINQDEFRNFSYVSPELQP

As for `CC(=O)O/N=C1\C(=C2\C(=O)Nc3cc(Br)ccc32)Nc2ccccc21`, the residual activity (usually the signal under treatment as a percentage of the control signal) in test [1] is 101%; in [2] it was 106%; in test [3], 97%; in [4], 96%; in test [5] it was 104% (inactive); in [6], 103%. Further, the residual activity in test [7] was 85%; in test [8], 104%; in test [9], 102%.

In the case of `COc1ccc(S(=O)(=O)N(CCO)c2ccccc2CN(C)C/C=C/c2ccc(Cl)cc2)cc1`, the residual activity in test [1] was 78%; in [2], 89%; in [3], 89%; in [4] it was 93%; in test [5] it was 117% (inactive); in [6], 110%. Moreover, the residual activity in [7] was found to be 83%; in [10], 77%; in test [8], 102%; in test [9], 99%.

Take `Oc1ccc(Nc2nc(-c3ccc(Cl)cc3)cs2)cc1`: the residual activity in test [1] was 78%; in test [2] it was 79%; in test [3], 100%; in [4], 114%; in test [5], 109% (inactive); in test [6], 103%. Further, the residual activity was found to be 94% in [7], 100% in test [10], 106% in test [8] and 93% in test [9].

Consider `COc1cc2ncnc(Nc3ccc(O)c(Br)c3)c2cc1OC`, for which the residual activity in test [1] is 94%; in test [2], 69%; in [3], 83%; in [4], 81%; in test [5], 88% (inactive); in [6], 106%. Moreover, the residual activity in test [7] was 47%; in test [10] it was 16%; in [8], 93%; in test [9], 79%.

In the case of `N#CC(C#N)=C(N)/C(C#N)=C/c1ccc(O)cc1`, the residual activity in test [1] is 118%; in [2], 81%; in test [5] it was 81% (inactive); in [6], 75%; in [7], 93%.

Consider `COc1cc2ncnc(Nc3ccc(Oc4ccccc4)cc3)c2cc1OC`, for which the residual activity in [1] was 98%; in [2], 83%; in test [3] it was 108%; in test [4], 112%; in test [5], 90% (inactive); in test [6], 76%. The residual activity in test [7] stood at 95%; in test [10], 103%; in [8], 106%; in test [9], 106%.

For `Nc1nc(Nc2ccc(S(N)(=O)=O)cc2)nn1C(=S)Nc1c(F)cccc1F`, the residual activity in [1] turned out to be 30%; in test [2] it was 4%; in [3], 10%; in test [4] it was 2%; in test [6] it was 80%; in test [7], 2%. Moreover, the residual activity in test [10] worked out at 4%; in test [8], 45%; in test [9] it was 6%.

As for `N#CCCc1ccc2c(c1)-c1[nH]c3ccc([N+](=O)[O-])cc3c1CC(=O)N2`, the residual activity in [6] amounted to 67%; in test [10] it was 76%.

As to `COc1cc2ncnc(Nc3ccc(NC(=O)c4ccccc4)cc3)c2cc1OC`, the residual activity in test [1] was 137%; in [2] it was 95%; in [4], 101%; in test [5], 101% (inactive); in [6], 66%; in [10], 88%. In addition, the residual activity stood at 100% in test [8] and 106% in [9].

`O=C(Nc1cccc(Nc2nccc(Nc3cccc(C(F)(F)F)c3)n2)c1)C1CC1`: the residual activity in test [1] is 107%; in test [2], 84%; in [3], 102%; in test [4], 82%; in test [5], 84% (inactive); in [6], 77%. The residual activity worked out at 101% in [7], 125% in test [10], 99% in [8] and 96% in test [9].

Consider `c1ccc(-c2n[nH]c3c2oc2ccccc23)cc1`, for which the residual activity in test [1] was 91%; in test [2], 85%; in test [3], 98%; in [4], 96%; in [5], 90% (inactive); in [6], 79%. In test [10], the residual activity is 72%.

Take `CN(C)CCCn1cc(C2=C(c3c[nH]c4ccccc34)C(=O)NC2=O)c2ccccc21`: the residual activity in test [5] was 74% (inactive); in test [6] it was 47%; in test [7], 108%; in test [10] it was 43%; in [9] it was 82%.

In the case of `Cc1cc(Nc2nc(-c3ccccc3)nc3ccccc23)n[nH]1`, the residual activity in test [3] is 64%; in test [4] it was 26%; in test [5], 112% (inactive); in test [6], 107%; in test [8], 110%; in test [9], 104%.

As to `Nc1ccc2ncnc(NCCc3ccc(Oc4ccccc4)cc3)c2c1`, the residual activity in [1] is 102%; in test [2], 90%; in test [3] it was 108%; in test [4], 105%; in test [5], 113% (inactive); in test [6], 111%. For the same molecule, the residual activity in test [7] was found to be 91%; in test [10] it was 82%; in [8], 107%; in [9], 102%.

On to `CCC(=O)Nc1ccc2ncnc(Nc3cccc(Br)c3)c2c1`, for which the residual activity in test [1] was 85%; in [2], 82%; in [3], 96%; in test [4], 95%; in [5], 100% (inactive); in [6] it was 101%. The residual activity in test [7] was determined as 85%; in test [10], 82%; in [8] it was 105%; in [9], 112%.

For `COc1cc2ncc(-c3ccccc3)nc2cc1OC`, the residual activity in [6] amounted to 68%; in test [8], 96%; in test [9], 99%.

Turning to `O=C1Nc2cc(Br)ccc2/C1=C1/Nc2ccccc2/C1=N\O`, the residual activity is 76% in [1]; 74% in [2]; 87% in [3]; 75% in test [4]; 110% (inactive) in test [5]; 112% in [6]. Also, the residual activity in [7] is 90%; in [10] it was 100%; in [8], 101%; in [9], 95%.

Take `O=C1NC(=O)c2c1c1c3ccccc3[nH]c1c1[nH]c3cc(Br)ccc3c21`: the residual activity in test [1] was 72%; in test [2] it was 89%; in [3], 80%; in test [4], 91%; in test [5], 102% (inactive); in test [7], 111%. Further, the residual activity came to 72% in test [10], 103% in test [8] and 90% in test [9].

Take `O=C1Nc2ccccc2/C1=C1/Nc2ccccc2/C1=N\OCCC(O)CO` (stereo not given): the residual activity in test [3] was 66%; in [4], 29%; in test [5], 113% (inactive); in test [7], 73%; in test [10] it was 32%; in test [8], 101%. For the same molecule, the residual activity in [9] came to 76%.

The values above are taken from ChEMBL document CHEMBL2218924, “A broad activity screen in support of a chemogenomic map for kinase signalling research and drug discovery” (Biochem J, 2013).
